PubChem BioAssay AID374 (University of Pittsburgh Molecular Library Screening Center, 2006)
Screen size: about 65,000 compounds; about 100 (0.15%) were called active.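 The calls were made as follows: active = inhibition above about 50% (limit read from the data); inconclusive = inhibition over screen mean plus 3 SD, below that limit; inactive = the rest.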 For the sample, actives were picked, then their nearest neighbours and some compounds at random.

What follows are compounds tested against Dual specificity protein phosphatase 1 (Homo sapiens) (UniProt P28562) (assay: MKP-1 phosphatase inhibitors, primary screen, biochemical, in vitro (AID 374;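 also: 0% = DMSO max control wells and 100% = wells with enzyme stopped by NaOH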)). Conditions: recombinant MKP-1, OMFP hydrolysis fluorescence; hits give high values;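 compounds tested at a single concentration somewhere between 10 and 100 µM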.
Dual specificity protein phosphatase 1 (Homo sapiens), sequence (P28562 whole entry, looked up): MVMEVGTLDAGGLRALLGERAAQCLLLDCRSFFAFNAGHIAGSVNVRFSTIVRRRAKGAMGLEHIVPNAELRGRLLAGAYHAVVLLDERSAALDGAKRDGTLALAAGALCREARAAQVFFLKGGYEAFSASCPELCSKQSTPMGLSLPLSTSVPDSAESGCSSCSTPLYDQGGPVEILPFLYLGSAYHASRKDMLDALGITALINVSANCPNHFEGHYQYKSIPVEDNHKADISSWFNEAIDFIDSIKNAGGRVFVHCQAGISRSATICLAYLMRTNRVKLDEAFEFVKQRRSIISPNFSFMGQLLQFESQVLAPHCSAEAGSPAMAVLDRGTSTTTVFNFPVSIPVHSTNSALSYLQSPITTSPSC

inhibition, inactive:
COC(C)(C)[C@]12CC(O)(C(C)C)ON1[C@H]1CCCCC1N2O (stereo not given in full) -23.5%
CC1CCCCN1CC(=O)NCc1ccc2c(c1)OCO2 (stereo not given) 11.8%
CCCOc1cccc(C(=O)Nc2nnn(CCC)n2)c1 -1.6%
O=C(O)c1ccc(COCC(F)(F)F)cc1 5.73%
CCOC(=O)CSc1nnc(-c2ccco2)n1C -29.8%
Cn1c(SCc2c(F)cccc2Cl)nnc1-c1cnccn1 4.26%
NC(=O)CSc1oc(-c2cccs2)nc1S(=O)(=O)c1ccccc1 6.79%
CCn1c(SCC(=O)Nc2cc(C)c(Cl)cc2OC)nnc1-c1ccco1 13%
CCS(=O)(=O)N1CCN(C(=O)c2cccs2)CC1 0.17%
CCOc1ccc(C(=O)NC2CCN(S(=O)(=O)CC)CC2)cc1 -10.3%
CCOc1ccccc1C1CC(c2ccccc2)Nc2nc(N)nn21 (stereo not given) 5.12%
COc1ccccc1-n1cnc2cc(NS(=O)(=O)c3ccccc3)ccc21 -7.71%
CCCN1C(=O)C(NS(=O)(=O)c2ccc(N)cc2)(C(F)(F)F)C(C(=O)OC)=C1C (stereo not given) 7.02%
C=C(C)Cn1c(N2CCCC2)nc2c1c(=O)[nH]c(=O)n2C 4.46%
COc1ccc(F)cc1S(=O)(=O)Nc1ccc2c(c1)OCO2 12.4%
O=C(Oc1cccnc1)c1cc2ccccc2oc1=O 10.3%
CCOC(=O)C1C(=O)OC2(CCCC2)C1C(=O)OCC (stereo not given) 0.52%
CC(C)=C(NC(=O)c1ccco1)C(=O)NCCc1nc2ccccc2[nH]1 -31.3%
O=C(O)CN(Cc1ccco1)S(=O)(=O)c1ccc(F)cc1 -3.94%
COC(=O)[C@H](CCSC)NC(=O)Nc1ccc(OC)cc1 -29.3%
O=S(=O)(c1cccs1)N1CCc2ccccc2C1 1.16%
Cc1cc(C(=O)OCC(=O)NCc2ccco2)c(C)n1-c1ccccc1 8.87%
Cc1ccc(-c2noc(CCC(=O)Nc3ccccc3N3CCN(C)CC3)n2)cc1 -3.7%
CNC(=O)Nc1cc(C(C)(C)C)no1 -18.9%
CC(CCc1ccccc1)NC(=O)c1ccc(Br)o1 (stereo not given) 9.59%
CCCc1nc(-c2ccccc2O)n(-c2ccccc2)n1 -14.3%
CCOC(=O)C1=C(CC)Nc2ccccc2N=C1NC(=O)c1cccc(S(=O)(=O)N2CCCC2)c1 17.2%
Cc1ccc(C(=O)Nc2ccccc2C(=O)NC2CCCCC2)cc1S(=O)(=O)N1CCOCC1 15.1%
Cn1c(SCC(=O)Nc2cccc(O)c2)nnc1-c1ccc(S(=O)(=O)N2CCOCC2)cc1 -24.3%
Nn1c(SCC(=O)NC(=O)NC2CCCC2)nnc1-c1ccccc1F -5.68%
O=C(CCC(=O)N1CCN(S(=O)(=O)c2ccccc2)CC1)NC1CCCc2ccccc21 (stereo not given) 28.7%
COC(=O)c1ccc(NC(=O)CSc2nnc(-c3ccncc3)n2C)cc1 -30.5%
CCOC(=O)N1CCN(C(=O)c2ccc3nc4cc(Cl)ccc4c(=O)n3c2)CC1 -0.24%
COc1cccc(-n2c(Cc3cc(=O)[nH]c(=O)[nH]3)nnc2SCC(=O)Nc2ccccc2)c1 6.14%
Cc1n[nH]c(C)c1S(=O)(=O)N1CCCC(C(=O)NCC2COc3ccccc3O2)C1 (stereo not given) 2.75%
CCCC(NC(=O)c1ccccc1)c1nc2ccccc2n1Cc1ccc(C(=O)OC)o1 (stereo not given) -11.6%
CCOC(=O)N1CCN(Cc2oc(CO)cc(=O)c2O)CC1 30.4%
S=C1SCN(CCN2CCOCC2)CN1Cc1ccccc1 22.5%
O=C(Cn1nc(Cc2cccnc2)c2ccccc2c1=O)NCC1CCCO1 (stereo not given) -5.72%
Cn1c(C(=O)NCCN2CCc3ccccc3C2)cc2c(=O)[nH]c3ccccc3c21 31%
Cc1nnc(SCC(=O)N2CCc3ccccc32)n1-c1ccccc1 17.3%
COc1cccc(N2C(=O)C3CCCN3C2c2ccc(F)cc2)c1 (stereo not given) 7.6%
COc1ccccc1N1CCN(C(=O)CSc2nnc(-c3ccoc3C)o2)CC1 2.49%
COCCCNC(=O)CSc1nc2ccc(N3CCOCC3)cc2c(=O)n1CCc1ccccc1 25.1%
CC(=O)OCc1cc(=O)n(C)c(=O)n1C 15.5%
Cn1c(SCC(=O)c2cccs2)nnc1-c1ccco1 0.18%
O.O.O.O=S(=O)([O-])OC[C@H]1O[C@@H](O[C@]2(COS(=O)(=O)[O-])O[C@H](OS(=O)(=O)[O-])[C@@H](OS(=O)(=O)[O-])[C@@H]2OS(=O)(=O)[O-])[C@H](OS(=O)(=O)[O-])[C@@H](OS(=O)(=O)[O-])[C@@H]1OS(=O)(=O)[O-].[Al] 9.95%
CNC(=O)C1CC(=O)N(Cc2ccc3c(c2)OCO3)C(=Nc2ccc(F)cc2)S1 (stereo not given) 4.87%
CCOC(=O)c1cc2c(n(-c3ccc(C)cc3)c1=O)CCCC2=O 3.58%
COCCCNC(=O)CCc1nc2cccnc2n1Cc1ccc(OC)cc1 2.57%
